Source: PubChem BioAssay
Hits are enriched below; roughly 2.6% of the tested compounds scored in any of these assays.
IDE cell inh – cellular human IDE inhibition. P14735. HEK cells, FAbetaB cleavage, fluorescence polarization. inhibition, % at 5.59 µM. 320,000 compounds, 0.41% hits. AID 434962;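 active = percent inhibition above the average of all tested compounds plus 3 SD, set per screening campaign, cut at about 16% in these data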;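 also: IDE supplied by intact live HEK cells; FP after avidin binding of uncleaved biotin substrate so inhibition keeps polarization high; 0% = DMSO wells and 100% = 60 µM reference IDE inhibitor Ii1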
Target sequence (P14735 whole entry, looked up): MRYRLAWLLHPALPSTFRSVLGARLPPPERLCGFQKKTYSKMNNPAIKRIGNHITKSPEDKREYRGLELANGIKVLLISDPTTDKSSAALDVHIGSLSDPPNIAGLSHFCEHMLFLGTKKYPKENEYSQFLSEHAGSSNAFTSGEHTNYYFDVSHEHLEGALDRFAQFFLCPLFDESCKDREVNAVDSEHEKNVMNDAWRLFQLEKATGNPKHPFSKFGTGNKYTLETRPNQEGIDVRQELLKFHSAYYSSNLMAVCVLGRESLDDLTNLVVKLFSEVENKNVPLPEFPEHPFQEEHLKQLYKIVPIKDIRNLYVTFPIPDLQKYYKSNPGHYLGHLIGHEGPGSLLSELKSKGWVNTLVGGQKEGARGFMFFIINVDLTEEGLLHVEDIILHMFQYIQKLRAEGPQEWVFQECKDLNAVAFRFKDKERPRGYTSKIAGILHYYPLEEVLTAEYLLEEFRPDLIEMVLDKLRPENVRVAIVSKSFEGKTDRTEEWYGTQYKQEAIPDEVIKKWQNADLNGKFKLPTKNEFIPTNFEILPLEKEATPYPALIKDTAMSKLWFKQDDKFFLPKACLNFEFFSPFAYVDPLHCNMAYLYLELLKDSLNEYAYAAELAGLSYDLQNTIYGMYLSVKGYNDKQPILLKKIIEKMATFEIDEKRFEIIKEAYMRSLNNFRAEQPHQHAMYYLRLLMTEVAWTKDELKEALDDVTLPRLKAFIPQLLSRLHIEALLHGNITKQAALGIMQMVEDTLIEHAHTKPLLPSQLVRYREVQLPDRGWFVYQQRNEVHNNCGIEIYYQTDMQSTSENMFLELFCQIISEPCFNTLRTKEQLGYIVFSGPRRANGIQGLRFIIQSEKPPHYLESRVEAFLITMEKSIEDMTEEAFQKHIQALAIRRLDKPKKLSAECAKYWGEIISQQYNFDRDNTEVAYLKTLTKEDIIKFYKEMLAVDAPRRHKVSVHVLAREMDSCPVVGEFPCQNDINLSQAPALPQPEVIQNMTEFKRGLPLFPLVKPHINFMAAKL
CRFBP-R2 block – CRF-BP/CRF-R2 complex antagonism; HEK293 CRF-R2/CRF-BP, CRF-induced calcium fluorescence; inhibition, % at 11.8 µM; 350,000 compounds, 0.59% hits; AID 588475;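 active = inhibition of the ligand-induced calcium signal above about 50% at the single tested concentration, limit read from the data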
IDE cell activ – boosts human insulin-degrading enzyme activity in HEK cells; P14735; FAbeta-B cleavage, fluorescence polarization; 0% vehicle, 100% cell-free pure enzyme wells; activation, % at 5.96 µM; 340,000 compounds, 0.073% hits;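 active = activation above the mean of all tested compounds plus 3 SD, set per screening campaign, cut at about 17% in these data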
TPT1 inh – blocks Candida albicans tRNA 2'-phosphotransferase; inhibition, % at 5 µM; 300,000 compounds, 0.81% hits; recombinant caTPT1, FP RNA substrate dephosphorylation;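 active = inhibition above the mean of all tested compounds plus 3 SD, set per screening campaign, cut at about 24% in these data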;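 also: plate controls were DMSO alone for no effect and ferristatin control at 100 nM for full effect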
Myeloid diff 2 – myeloid differentiation induction; calls only at 10 µM; 360,000 compounds, 1% hits; AID 624256; ER-HoxA9 myeloid progenitors, lysozyme-GFP differentiation, flow cytometry;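 active = normalized GFP-positive differentiation at or above the plate's own cutoff, the solvent-only control mean plus 3 SD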;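 also: cells exposed to compound for four days before flow analysis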
CRFBP-R2 agonist – CRF-BP/CRF-R2 complex agonism; activation, % at 13.2 µM; HEK293 CRF-R2/CRF-BP, calcium dye fluorescence (FLIPR); percent of saturating CRF peptide response; 350,000 compounds, 0.46% hits;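 active = activation of at least 50%, plus an integration ratio under a set limit after plate pattern correction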;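 also: plate controls were neutral control wells without compound for no effect and CRF at EC100 for full effect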
Myeloid diff – compounds promoting myeloid differentiation; calls only; shares compounds with Myeloid diff 2; ER-HoxA9 myeloid progenitors, GFP/Mac1 double-positive flow; 2,300 compounds, 2% hits;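 active = share of green or green-and-red cells above 9 and 9% in run 1 or 4 and 3% in run 2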
GFP autofluor – counter-screen for myeloid differentiation promoters: compound fluorescence. shares compounds with Myeloid diff 2. ER-HoxA9 myeloid progenitors, no estrogen, GFP autofluorescence flow cytometry; vehicle wells 0%, positive control 100%. fluorescence response, % (test concentration not listed). 2,300 compounds, 7.4% hits. AID 651707;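 active = over 5% cells positive for green fluorescent reporter, or over 2% positive for both it and APC stain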;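 also: range taken on the double positive population between DMSO and positive control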
Active calls of the source: *; i = inactive; . = not tested or not shown; + = active, no number.

SMILES	IDE cell inh	CRFBP-R2 block	IDE cell activ	TPT1 inh	Myeloid diff 2	CRFBP-R2 agonist	Myeloid diff	GFP autofluor
Cn1cc(Br)cc2nc(C(F)(F)F)nc1-2	-1	-8	-1	1	+	-2	i	0
CC(C)CC(=O)Nc1ccc(C(=O)NNC(=O)C(c2ccccc2)c2ccccc2)cc1	0	-34	-3	2	i	5	i	0
COc1ccc2cc(/C=C3\SC(=S)NC3=O)c(N3CCOCC3)nc2c1	5	22	-2	11	i	4	.	.
CC1=Nc2nc(N3CCCCC3)c(C#N)c3c4c(nc(c23)N1)N(c1ccc(C(C)C)cc1)C(=O)C4	1	36	9	14	+	1	i	0
CCOc1cc(/C=C2/SC(=S)N(CC(=O)O)C2=O)ccc1OC(=O)c1cccs1	8	16	-1	1	i	4	.	.
COc1ccccc1CC1(C)NC(=O)N(CC(=O)N2CCc3ccccc3C2)C1=O (stereo not given)	-5	12	4	-1	i	1	i	0
O=C(NNc1ncnc2ccccc12)c1cccc(Cl)c1	2	-5	2	-1	i	-1	.	.
CC12CCC(=O)CC1CCC1C2CCC2(C)C1CCC2(O)C(=O)CO (stereo not given)	.	-16	0	.	i	5	.	.
O=C(O)c1ccc(CNC(=O)C2CCN(S(=O)(=O)c3cccs3)CC2)cc1	.	-2	.	.	i	0	.	.
COc1ccc(CCNS(=O)(=O)c2cccc(F)c2)cc1OC	0	-11	7	2	i	0	i	0
COCCN(C(=S)Nc1c(C)cc(C)cc1C)C(C)c1cccs1 (stereo not given)	5	12	1	-4	i	1	.	.
CCC(COC)NCc1cn(-c2ccc(OC)cc2)nc1-c1cccc(F)c1 (stereo not given)	0	-36	-2	7	+	5	i	0
COC(=O)CSc1nc(N)c(C#N)c(-c2ccc(O)cc2)c1C#N	6	6	7	-5	i	0	.	.
Cn1c(SCC(=O)NCCc2ccccc2)nnc1C1CCCCC1	0	-14	-5	-5	i	0	.	.
CCCCOC(=O)C(C#N)c1nc2ccccc2nc1N1CCN(Cc2ccc3c(c2)OCO3)CC1 (stereo not given)	-4	2	2	0	+	9	i	0
Cc1ccc2nc3c(cc2c1)CN(Cc1ccco1)C(=NCC1CCCO1)S3 (stereo not given)	3	11	-2	0	i	-1	i	0
COc1ccc(S(=O)(=O)N(Cc2ccco2)Cc2cc3ccccc3[nH]c2=O)cc1	-3	-21	-4	0	i	2	.	.
S=c1nc(Cc2ccc(Cl)cc2)[nH]c2ccccc12	-6	16	.	1	i	-9	.	.
CCN(CC)Cc1c(O)ccc2c([N+](=O)[O-])c(C)n(-c3ccc(OC)cc3)c12	-1	8	1	-7	+	-1	i	0
Cc1cc(Cl)cc(Br)c1OCCCCn1cncn1	0	-6	-5	-1	+	1	i	1
N#CC1=C(N)Oc2cc(O)c(C=Nc3ccccc3)cc2C1c1ccccc1 (stereo not given)	6	-9	5	3	i	0	.	.
COc1ccc(CN2c3c(Br)cccc3C(=O)CS2(=O)=O)cc1	.	6	4	.	+	-7	i	0
O=C(COC(=O)CN1C(=O)C2CCCCC2C1=O)NCc1ccc(Cl)cc1Cl (stereo not given)	2	-11	3	.	i	2	.	.
CCOC(=O)N1CCN(C(=O)c2ccc3c(=O)n(CCc4ccccc4)c(=O)[nH]c3c2)CC1	-2	-7	1	-3	i	1	.	.
O=C1ON=C(c2ccccc2)/C1=C/c1ccc(O)cc1	-1	-16	-3	0	i	10	.	.
SMILES	IDE cell inh	CRFBP-R2 block	IDE cell activ	TPT1 inh	Myeloid diff 2	CRFBP-R2 agonist	Myeloid diff	GFP autofluor
COc1ccc2cc(-c3ccccc3)c(=O)oc2c1	8	9	2	-1	i	1	.	.
Cc1cccc(N=Nc2cnc(N)s2)c1	13	0	3	0	i	-3	.	.
COc1ccc(NC(=O)C[C@H]2C(=O)N(c3ccc(Br)cc3)C[C@@H]2CSC)cc1	.	3	.	.	i	0	i	1
COc1cccc(CNc2ccc(S(N)(=O)=O)cc2)c1OCc1ccccc1F	2	-3	6	-4	i	-1	.	.
CCCNC(=O)COC(=O)c1ccccc1OCc1ccc(Cl)cc1	6	33	2	-3	+	-3	i	0
C/C(=N\Nc1ccccc1[N+](=O)[O-])c1ccc(N2CCOCC2)cc1	4	-7	4	-2	i	2	.	.
COc1ccc(C)cc1S(=O)(=O)Nc1ccc(-n2c(C)nc3ccccc3c2=O)cc1	1	-13	0	3	i	0	.	.
COc1ccc(N)c2c1C(=O)c1ccccc1C2=O	2	4	5	-1	i	0	.	.
Cc1cc(N2CCN(C(=O)/C=C/C(=O)O)CC2)c2ccccc2n1	2	-11	2	0	i	3	.	.
Cc1ccc(-n2nc(-c3ccccc3)cc2Nc2ccccc2N)cc1	-3	2	1	0	i	2	.	.
O=C(O)c1cccc(S(=O)(=O)NCC2COc3ccccc3O2)c1 (stereo not given)	5	-14	4	.	i	0	i	1
Nc1nc2cc3c(cc2cc1C(=O)NCc1ccc(F)cc1)OCO3	.	.	.	.	+	.	i	1
Cc1cc(C)cc(NC(=O)CCN2CCCC2)c1	0	-9	1	0	+	0	i	0
